D2 antag: HTS Assay for Allosteric Antagonists of the Human D2 Dopamine Receptor: Primary Screen for Antagonists. D(2) dopamine receptor (Homo sapiens), P14416. HEK293 TREx D2 cells, calcium flux, dopamine EC80. inhibition, % at 10 µM. 2% of 340,000 active; in the data active means inhibition above about 30%; inactive means below that, where a call was filed; further: 0% is about no effect
Target sequence (P14416 whole entry, looked up): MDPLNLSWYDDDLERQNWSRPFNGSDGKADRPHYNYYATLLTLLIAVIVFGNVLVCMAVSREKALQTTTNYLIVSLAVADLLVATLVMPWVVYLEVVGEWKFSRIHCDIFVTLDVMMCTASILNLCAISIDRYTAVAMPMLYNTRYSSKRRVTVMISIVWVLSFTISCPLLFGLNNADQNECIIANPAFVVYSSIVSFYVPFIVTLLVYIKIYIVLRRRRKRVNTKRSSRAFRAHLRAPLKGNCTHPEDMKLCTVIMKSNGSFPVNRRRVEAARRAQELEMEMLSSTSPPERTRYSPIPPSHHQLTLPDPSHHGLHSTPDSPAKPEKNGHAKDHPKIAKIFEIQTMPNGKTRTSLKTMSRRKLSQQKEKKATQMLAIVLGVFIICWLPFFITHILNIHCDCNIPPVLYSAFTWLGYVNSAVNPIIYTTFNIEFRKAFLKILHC
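Tetracycline-induced HEK293 TREx cells expressing D2 receptor forced-coupled to calcium signalling, loaded with no-wash calcium dye. Compounds added and calcium flux read 180 s, then dopamine added at EC80 and read a further 180 s.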
D2 ag-1: Beta-Arrestin HTS for Positive Allosteric Modulators of the Human D2 Dopamine Receptor: Agonists; D(2) dopamine receptor (Homo sapiens), P14416; DiscoveRx PathHunter D2 beta-arrestin, luminescence, 90 min; 100% = 57 uM dopamine signal; activation, % (test concentration not listed); 0.084% of 360,000 active; in the data active means activation above about 40%; inconclusive means between about 15% and that limit
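Agonist mode: compounds alone added to overnight-plated D2 PathHunter cells for 90 min at 37 C, with 57 uM final dopamine (EC100) defining full response. Beta-arrestin recruitment detected by chemiluminescent reagent, read after 1 h at ambient temperature.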
D2 PAM-1: Beta-Arrestin HTS for Positive Allosteric Modulators of the Human D2 Dopamine Receptor: Potentiators. DiscoveRx D2 beta-arrestin cells, luminescence, 90 min; 100% = 57 uM dopamine signal. D(2) dopamine receptor (Homo sapiens), P14416. potentiation, % (concentration not given with the values). AID 624464, 2012. 0.23% of 360,000 active; in the data active means potentiation above about 50%; inconclusive means mostly about 30% to 49%
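PathHunter D2 cells, attached overnight at 37 deg C, received compound in DMSO plus dopamine at EC20 (50 nM final) for 90 min at 37 deg C. Beta-arrestin recruitment was read as luminescence after 1 h with detection reagent at ambient temperature.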
D2 ag-2: HTS Assay for Allosteric Agonists of the Human D2 Dopamine Receptor: Primary Screen for Agonists; activation, % at 2 µM; 0.53% of 340,000 active; AID 485358, 2010; HEK293 T-REx D2 cells, calcium flux agonist mode;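 active means activation over 3 SD above normal in the single-dose calcium agonist read, cut at about 30% in these data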; further: 0% is about no effect
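Tetracycline-induced HEK293 T-REx cells with force-coupled D2 receptor, plated overnight at 30 C, loaded with no-wash calcium dye. After a 10 s baseline, compound was pin-added and calcium flux read kinetically for 180 s; calcium rises flagged agonists.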
D2 PAM-2: HTS Assay for Positive Allosteric Modulators of the Human D2 Dopamine Receptor: Primary Screen for Potentiators; HEK293 T-REx D2, calcium flux, EC20 dopamine potentiation; potentiation, % at 10 µM; D(2) dopamine receptor (Homo sapiens), P14416; 0.34% of 340,000 active;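 active means potentiation over 3 SD above the plate norm, cut at about 30% in these data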; further: 0% is about no effect
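Calcium flux readout, no-wash dye, 1 read/s. Inducible HEK293 Trex D2 line, overnight 30 C. Compound alone 180 s (agonist flags), then EC20 dopamine, another 180 s to score potentiation.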
* hit, by the source's call; ? = inconclusive; nt = no result given; ! = not active in a repeat. This is a sample that favours compounds with a hit; in the whole collection about 2.4% have one here.

SMILES	D2 antag	D2 ag-1	D2 PAM-1	D2 ag-2	D2 PAM-2
CC1CCCCN1C(=O)Cn1nnc(-c2cccnc2)n1 (configuration not stated)	31.9*	-1.2	-3.6	0.9	-1.7
N#Cc1c(-c2ccc(F)cc2)cc(-c2cccnc2)nc1N	nt	0.1	2.0	nt	nt
N=c1oc2ccc(Br)cc2cc1C(=O)NCc1ccc(F)cc1	8.5	-3.8	-8.5	-0.5	-3.6
O=Cc1c(C(=O)O)n(CC(=O)O)c2ccccc12	-14.1	13.3	69.0*	2.2	2.0
CCC(=O)N1CCc2cc(S(=O)(=O)CCC(=O)N3CCN(c4cccc(C)c4)C(C)C3)ccc21 (configuration not stated)	nt	nt	nt	0.7	-3.5
Cc1ccccc1CNC(=O)c1oc2c(c1C)-c1nn(Cc3ccc(Cl)cc3)cc1CC2	nt	nt	nt	1.6	-5.4
CCC1CCCCN1C(=O)CSc1nc2c(cnn2-c2ccc(C)cc2)c(=O)[nH]1 (configuration not stated)	33.2*	-4.2	-8.9	-1.2	-7.4
NNC(=O)/C(=C\c1cccs1)NC(=O)c1ccccc1	30.8*	-3.6	-21.8	0.3	-21.4
Cc1ccc(NC(=S)c2nc3ccccc3s2)cc1	-1.4	-4.4	-8.3	0.0	87.4*
COc1ccc(Cl)cc1N(C(=O)c1ccco1)C(C(=O)NC1CCCC1)c1ccncc1 (configuration not stated)	39.4*	-0.3	-2.5	0.4	6.7
CCc1cccc(NC(=O)Nc2cccs2)c1	32.4*	1.3	-38.1	1.0	-10.7
O=C(c1ccccc1)N1CCN(CC(O)COc2cccc3ccccc23)CC1 (configuration not stated)	6.5	2.8	-25.5	2.2	-1.4
Cc1cc(OCC(=O)NC2CCN(Cc3ccccc3)CC2)c2c(C)cc(=O)oc2c1	54.3*	-2.0	-38.7	-0.4	-22.4
C[N+](C)(C)CCOC(=O)CCC(=O)OCC[N+](C)(C)C	nt	-4.6	0.5	nt	nt
CCN1CCc2nc3sc(C(=O)c4ccccc4)c(N)c3cc2C1	nt	nt	nt	5.5	-1.8
Clc1cccc(OCCN2CCCC2)c1	26.2	1.8	-8.4	0.4	-14.4
Cc1cccc(CSc2ncccc2C(=O)O)c1	-20.0	1.3	-2.6	0.6	5.3
c1ccc2c(NC3CCCC3)nnc(NC3CCCC3)c2c1	49.2*	-2.7	-42.5	15.8	-23.2
COc1ccc(CNC(=O)CCc2c(C)nn(-c3ccc(N4CCCCC4)nn3)c2C)cc1	nt	nt	nt	2.0	-8.3
Cc1cccc(OCCOCCSc2ncccn2)c1	8.3	-1.0	4.6	-0.1	-1.3
CCOc1ccc(C(C)NC(=S)NC2CCCCC2)cc1OCC (configuration not stated)	40.7*	-3.7	-11.8	-0.9	-6.5
CCOC(=O)c1ccc(NC(=S)N(CCCN2CCCC(C)C2)Cc2cccs2)cc1 (configuration not stated)	39.6*	-2.9	-27.5	3.2	-32.4
COC(=O)C1C(c2ccccc2)C(C(=O)N2CCN(C)CC2)C1c1ccccc1 (configuration not stated)	33.1*	-3.1	7.7	0.3	1.0
COc1cc(OC)cc(N2C(=O)N(Cc3ccc(C(C)(C)C)cc3)c3ccccc3S2(=O)=O)c1	nt	nt	nt	-0.6	5.9
Cc1ccc(NC(=O)C2CCCN2S(=O)(=O)c2cccc3cccnc23)cc1C (configuration not stated)	nt	nt	nt	0.0	-1.3
SMILES	D2 antag	D2 ag-1	D2 PAM-1	D2 ag-2	D2 PAM-2
CSc1nsc(SCC(=O)Nc2ccc(C(C)=O)cc2)n1	-18.4	-0.1	-8.3	-0.1	6.9
COc1cccc(NC(=S)N(CCCN2CCC(C)CC2)Cc2cccs2)c1	59.1*	-3.2	-16.7	2.2	-34.6
COCCNc1nc(NCC2CCCCC2)c2sc(-c3ccccc3)cc2n1	nt	?	-22.7	nt	nt
O=C(NCc1ccco1)c1ccc(S(=O)(=O)N2CCCc3ccccc32)cc1	40.0*	1.1	-4.0	2.9	-13.2
CCc1nn2c(=O)cc(COC(=O)c3ccccc3NC(=O)C3CCCCC3)nc2s1	nt	nt	nt	-0.5	3.6
COc1ccc(-c2nc(SCCOc3cc(C)ccc3C(C)C)n3[nH]c(=O)cc3n2)cc1	nt	nt	nt	0.1	-20.2
O=C(O)c1cc(S(=O)(=O)O)ccc1O	42.4*	-1.4	-7.3	0.3	0.5
CCn1c(=O)cc(SCC(=O)NCCc2ccc(OC)cc2OC)c2ccccc21	nt	nt	nt	nt	1.0
CCc1ccc(NS(=O)(=O)c2ccc(-c3cc(C)no3)cc2)cc1	nt	nt	nt	0.8	1.3
CCc1ccc(N=c2c([N+](=O)[O-])nn(-c3ccccc3)n2O)cc1	8.1	13.1	89.5*	0.7	3.9
Cn1c(SCc2ccc(Br)cc2)nc2ccccc2c1=O	-0.8	4.2	3.6	0.9	-2.2
COc1ccc(S(=O)(=O)N(C)C)cc1NC(=O)COC(=O)c1nc2nccc(C)n2n1	40.4*	-2.1	-11.4	-0.9	6.8
COc1ccc(F)cc1C(=O)C1CCCN(Cc2ccc(Oc3ncccn3)cc2)C1 (configuration not stated)	48.9*	-4.2	-19.9	0.3	-20.1
Cc1cc(S(=O)(=O)N2CC(=O)N(CCc3ccccc3)C(=O)C2)ccc1F	-2.0	-2.7	-3.2	0.1	31.4*
CC1CCN(CCCCOc2ccccc2-c2ccccc2)CC1	83.8*	2.6	-11.9	0.5	-20.7
C=CC[C@@H]1Cc2c(Br)ccc(Br)c2[C@@H](CC=C)N1	-5.1	?	12.0	6.1	3.2
O=[N+]([O-])c1ccc(N2CCCC2)cc1NC(c1ccccc1)c1ccccc1	30.0*	-0.2	-3.1	0.3	0.8
O=c1c2ccccc2nc(-c2ccc([N+](=O)[O-])cc2)n1O	4.2	2.4	-6.7	-0.2	31.1*
O=C(CC1C(=O)N(c2ccccc2)C(=O)N1Cc1ccc(F)cc1)Nc1cccc(F)c1 (configuration not stated)	nt	nt	nt	0.4	-7.9
COc1cccc(OC)c1C(=O)OCC(=O)N1CC(C)CC(C)C1 (configuration not stated)	32.0*	-0.8	-13.9	-0.4	0.7
CCOc1ccc(NC(=O)CN(c2ccc(OC)c(OC)c2)S(=O)(=O)c2ccc(C)cc2)cc1	55.0*	-5.9	-4.8	0.7	3.7
C=CCn1c(-c2csc(-c3ccccc3)n2)n[nH]c1=S	-27.5	-4.0	-15.4	0.3	48.4*
COc1ccc(NC(=O)c2cc(C3CC3)nc3c2c(C)nn3-c2ccc(C)cc2)cc1OC	nt	nt	nt	nt	-1.2
